± gives the standard deviation of the averaged measurements. Over roughly 33,000 sequences, “E-score (rank enrichment, -0.5 to 0.5)” has its median near -0.0028; the highest 2% begin near 0.23. For the sample, the highest values were picked, then their nearest neighbours and some sequences at random.

The experiment relates to 2Sb-muMax20 (muMax20 with two 1,3-bis(methyl)benzene Cys staples, A13C/A17C and Q88C/A92C, C-terminal Lys). Put plainly: PBM 8-mer E-score (E-score (rank enrichment, -0.5 to 0.5)); higher = stronger preferential binding. As to the method:
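Protein binding microarray (universal PBM chip covering all 10-mers in fixed probe flanks) with chemically synthesized human Max(13-93) bHLH-LZ analogs (not full-length Max) bearing noncanonical residues (hArg, Tha, Aib, Nle at 65) and aromatic Cys staples. Read-out per 8-mer (and its reverse complement): E-score (rank-based enrichment, -0.5 to 0.5) and Z-score of median probe intensity.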
As to AGCGTATG, the “PBM 8-mer E-score” value is 0.0491 ± 0.018. Then TATAAATA, with 0.133 ± 0.019.

With AACCGGCC, the “PBM 8-mer E-score” value was -0.167 ± 0.021. Consider CTATTAGA, for which the “PBM 8-mer E-score” value was determined as -0.0815 ± 0.044. For CACATTGG, the “PBM 8-mer E-score” value was -0.033 ± 0.038. In the case of TTAGCAAA, the “PBM 8-mer E-score” value was 0.1884 ± 0.00076. The figure for ACAGGATA is 0.046 ± 0.059; for CTGCAATA it is 0.0131 ± 0.065; for ACGTGGGC it is 0.169 ± 0.022. Then ATACAGTA, with 0.223 ± 0.018; and AGACGTGA, with 0.0177 ± 0.032; and ATCGTAAG, with 0.0321 ± 0.021. In the case of GTTGGGCA, the “PBM 8-mer E-score” value is 0.024 ± 0.041. For the sequence AGGGGCTG, the “PBM 8-mer E-score” value is 0.252 ± 0.036. As for AGTTTATC, the “PBM 8-mer E-score” value was 0.182 ± 0.027. The figure for CCGATAGG is -0.0782 ± 0.013; for AATACAAG it is 0.243 ± 0.066. The figure for AATGGTAT is 0.157 ± 0.044; for AAGCTTCT it is 0.104 ± 0.092. Regarding AACCCACT, the “PBM 8-mer E-score” value was 0.059 ± 0.037. Consider AGTTGGGA, for which the “PBM 8-mer E-score” value is -0.0331 ± 0.025.

In the case of CTTGCTGA, the “PBM 8-mer E-score” value was -0.0397 ± 0.039.

Turning to ACTTAAGC, the “PBM 8-mer E-score” value was determined as -0.134 ± 0.061. The figure for ACGCGCGC is 0.1365 ± 0.00093; for ACAGCAAG it is 0.24 ± 0.03. Turning to TCACCCAA, the “PBM 8-mer E-score” value is 0.154 ± 0.032. CAACATGC: the “PBM 8-mer E-score” value is -0.00139 ± 0.11. The figure for CTTCTCTC is -0.021 ± 0.036; for GACATACA it is 0.235 ± 0.0046. The figure for ACGTGATG is 0.239 ± 0.0046.

With CTAATTAA, the “PBM 8-mer E-score” value was 0.0454 ± 0.045.

For the sequence ACGTTTAG, the “PBM 8-mer E-score” value was determined as 0.0678 ± 0.079.

As for CCCATCAC, the “PBM 8-mer E-score” value amounted to 0.249 ± 0.026. The figure for GACGTGGC is -0.00165 ± 0.017; for AGGGTCCC it is -0.337 ± 0.0037. As for AGGTCAGG, the “PBM 8-mer E-score” value is -0.187 ± 0.011. Take AATACGAG: the “PBM 8-mer E-score” value is 0.239 ± 0.016. Turning to CGGCGGGA, the “PBM 8-mer E-score” value turned out to be -0.205 ± 0.01. The figure for TGGTATAA is 0.239 ± 0.0046. The figure for AATTGGGT is 0.2396 ± 0.0021; for CAAGTGTA it is 0.231 ± 0.042; for ATGAACGG it is -0.111 ± 0.0086. The figure for TAGTGGGA is 0.038 ± 0.0028; for GAGCCAAA it is -0.057 ± 0.017. Consider CACATACG, for which the “PBM 8-mer E-score” value was 0.0173 ± 0.041. The figure for CTGATTAA is 0.0112 ± 0.038. The figure for AAGCAACT is 0.00018 ± 0.012. Then AATCCCAA, with 0.158 ± 0.025. With ACTTCTTA, the “PBM 8-mer E-score” value came to 0.125 ± 0.057. Then AGAGTACT, with 0.0199 ± 0.063; and CAAAATAG, with 0.0583 ± 0.12. Then GTACGTTA, with 0.0622 ± 0.061; and CATGTTGA, with 0.257 ± 0.02. Then ACGTGTAG, with -0.0126 ± 0.035. For ACACCTCA, the “PBM 8-mer E-score” value is 0.0903 ± 0.038. Consider ACCTCCGG, for which the “PBM 8-mer E-score” value is -0.194 ± 0.037. CATTCGAG: the “PBM 8-mer E-score” value is 0.0428 ± 0.017. Then AGTATATC, with 0.106 ± 0.013; and ATAGCGAA, with 0.0983 ± 0.034; and AACTGAGG, with -0.066 ± 0.0013. Then AACAAACC, with 0.0286 ± 0.068; and ATATGATG, with 0.141 ± 0.0096. The figure for GGGTGGGA is 0.314 ± 0.026; for AATCAAAC it is 0.16 ± 0.021. For TGGTGTAA, the “PBM 8-mer E-score” value turned out to be 0.249 ± 0.037. Then AGCCTTCA, with 0.149 ± 0.085. The figure for ATGTAGAG is 0.0764 ± 0.027; for GCATAACA it is 0.251 ± 0.042. The figure for ATGGTGCA is 0.196 ± 0.05. As to CCGCACTA, the “PBM 8-mer E-score” value is -0.0974 ± 0.0081. The figure for CCTTGTTA is 0.281 ± 0.032; for CCATAGTA it is 0.161 ± 0.049.

For GCTGTCGA, the “PBM 8-mer E-score” value came to -0.165 ± 0.0033. The figure for TACATACA is 0.235 ± 0.031; for CGATATAA it is 0.262 ± 0.066; for CATTACCC it is -0.0464 ± 0.014. Then ATATATGG, with 0.279 ± 0.025; and TACCCTCA, with 0.0472 ± 0.026. Then AAGGCACG, with 0.076 ± 0.023. As for CGATTCCC, the “PBM 8-mer E-score” value is 0.142 ± 0.0041. Then GGTATAGA, with 0.0611 ± 0.0045; and ACTCAGAA, with 0.0145 ± 0.00035; and TGCCCGAA, with -0.0214 ± 0.05.

CCAACAGC: the “PBM 8-mer E-score” value was -0.068 ± 0.0017. Then CGGATTCC, with -0.0954 ± 0.031; and GAAAGACC, with -0.0392 ± 0.039.

The record behind these values is the supplement of paper PMC12636033.
